# Laboratory results taken from article PMC5540273 (PLoS ONE, 2017).
# Tests used:
# Conditions in all cases: concentration: 1 μM, replicates: in singlicate; n = 1
# CTK = test system: T1, CTK
# T1 construct: gene MATK
# DAPK1 = test system: DAPK1
# DAPK2 = test system: DAPK2
# DAPK3 = test system: DAPK3
# DCAMKL1 = test system: T2, DCAMKL1
# T2 construct: gene DCLK1
# DCAMKL2 = test system: T3, DCAMKL2
# T3 construct: gene DCLK2
# DCAMKL3 = test system: T4, DCAMKL3
# T4 construct: gene DCLK3
# DDR1 = test system: DDR1
# DDR2 = test system: DDR2
# DLK = test system: T5, DLK
# T5 construct: gene MAP3K12
# DMPK2 = test system: T6, DMPK2
# T6 construct: gene CDC42BPG
# DMPK = test system: DMPK
# DRAK1 = test system: T7, DRAK1
# T7 construct: gene STK17A
# DRAK2 = test system: T8, DRAK2
# T8 construct: gene STK17B
# DYRK1A = test system: DYRK1A
# DYRK1B = test system: DYRK1B
# DYRK2 = test system: DYRK2
# EGFR = test system: EGFR
# EIF2AK1 = test system: EIF2AK1
# EPHA1 = test system: EPHA1
# 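Note: KINOMEscan kinase panel screen.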
Compound,%Inh (CTK),%Inh (DAPK1),%Inh (DAPK2),%Inh (DAPK3),%Inh (DCAMKL1),%Inh (DCAMKL2),%Inh (DCAMKL3),%Inh (DDR1),%Inh (DDR2),%Inh (DLK),%Inh (DMPK2),%Inh (DMPK),%Inh (DRAK1),%Inh (DRAK2),%Inh (DYRK1A),%Inh (DYRK1B),%Inh (DYRK2),%Inh (EGFR),%Inh (EIF2AK1),%Inh (EPHA1)
Cc1ccccc1-c1cc(-c2c[nH]nc2-c2ccccn2)ccn1 [GW680061],0%,0%,0%,25%,0%,6%,12%,79%,5%,32%,0%,0%,2%,0%,14%,0%,0%,38%,0%,3%
Cc1cnc(N)c(/C=C/c2cncc(C(=O)NCCc3ccc(Cl)cc3Cl)c2)c1.Cl [GSK190937],0%,10%,7%,11%,4%,0%,23%,–,79%,25%,3%,0%,18%,0%,8%,15%,4%,0%,0%,0%
COc1cc2ncnc(Nc3cccc(Br)c3)c2cc1OC.Cl [GI230329],0%,0%,0%,9%,25%,0%,10%,63%,43%,39%,5%,6%,34%,0%,15%,0%,21%,–,47%,18%
Fc1ccc(-c2nn3cccc(F)c3c2-c2ccncc2)cc1 [GW475620],0%,0%,0%,5%,0%,0%,10%,47%,39%,15%,81%,28%,0%,17%,7%,0%,0%,52%,0%,22%
Cl.Cl.Cl.N#Cc1ccc(CCNc2nccc(-c3cccc(CN4CCNCC4)c3)n2)cc1 [GSK2137462],2%,28%,19%,75%,14%,0%,0%,0%,0%,0%,41%,10%,0%,0%,0%,0%,24%,11%,2%,19%
Cn1cnc2c(N)ncnc21 [SKF-97623],0%,100%,0%,0%,0%,0%,11%,0%,30%,6%,0%,0%,8%,0%,0%,36%,0%,13%,0%,0%
CC(C)c1ccc(O)cc1Nc1ccnc2ccc(C(F)(F)F)cc12 [GW482059],8%,5%,0%,0%,0%,0%,0%,18%,0%,17%,0%,0%,10%,0%,13%,16%,8%,37%,3%,6%
COc1ccc(CSc2nnc(-c3ccc4ncsc4c3)o2)cc1C(F)(F)F,5%,10%,4%,0%,9%,0%,0%,14%,12%,0%,0%,0%,0%,3%,36%,28%,0%,7%,0%,0%
Nc1nccc(-c2c(-c3ccc(F)cc3)ncn2C2CCN(Cc3ccccc3)CC2)n1 [SB-219980],11%,0%,0%,0%,0%,0%,13%,86%,74%,0%,52%,0%,10%,14%,0%,0%,14%,10%,0%,0%
COC(=O)c1cccc(NC(=O)NC2CCN(c3ccnc(Nc4ccc(F)cc4)n3)C2)c1 (centres unmarked) [GSK1379725],0%,0%,0%,0%,0%,0%,12%,0%,0%,0%,0%,0%,0%,0%,18%,0%,0%,0%,0%,8%
Cc1ccc(NC(=O)Nc2ccccc2)cc1-c1ccc(C(=O)Nc2ccncc2)cc1 [GSK1398471],0%,3%,3%,9%,10%,0%,24%,95%,38%,9%,9%,0%,9%,0%,9%,0%,14%,10%,0%,24%
CS(=O)(=O)CCNCc1nc(-c2ccc3ncnc(Nc4ccc(OCc5ccccc5)c(Cl)c4)c3c2)cs1.Cl [GW582764],0%,0%,0%,0%,13%,0%,6%,99.8%,40%,50%,0%,0%,4%,0%,19%,0%,0%,–,0%,8%
COc1ccc(Nc2nccc(N3CCC(NC(=O)C(C)c4ccc(Cl)cc4)CC3)n2)cc1 (centres unmarked) [GSK1379812],0%,3%,20%,10%,6%,0%,0%,0%,4%,0%,6%,1%,0%,0%,99.2%,0%,19%,0%,0%,0%
COc1cccc(NC(=O)Nc2ccc(C)c(-c3ccc(C(=O)Nc4ccncc4)cc3)c2)c1 [GSK1398474],0%,28%,8%,0%,1%,7%,0%,94.2%,36%,6%,5%,0%,0%,9%,9%,43%,22%,17%,7%,20%
CCn1c(-c2ccccc2)nc2cnccc21 [SB-733416],6%,0%,0%,18%,15%,1%,33%,16%,13%,16%,0%,0%,32%,12%,23%,0%,0%,37%,0%,22%
COc1ccc2cc(-c3nc(-c4ccccc4C(C)C)[nH]c3-c3ccncc3)ccc2c1 [SB-660566],0%,0%,0%,8%,1%,0%,23%,90.5%,6%,18%,0%,0%,6%,0%,31%,15%,7%,18%,3%,22%
